Measured values taken from PubChem BioAssay.
Several values for one entry are separate records, joined by “and”; a condition that tells them apart may be missing. Equal entries are not always repeated.

test: EMT-state selective cytotoxicity in co-culture – imaging, PC-3E GFP, TEM4-18 mCherry, primary screen (AID 1345086); conditions: PC-3E GFP / TEM4-18 mCherry co-culture, imaging cell counts; measured here: epithelial PC-3E GFP cell survival; at 1 µM;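 also: cells exposed to compound for 72 h before imaging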

Row | SMILES | normalised cell number
1 | COc1cc(N)cc(OC)c1 | 0.97
2 | NCC1O[C@@H](OC2C(N)C[C@@H](N)C(OC3OC(CO)[C@@H](O)C(N)[C@H]3O)[C@H]2O)C(O)CC1O (some centres not stated) | 1.04
3 | CN(C)c1cccc2c(S(N)(=O)=O)cccc12 | 1.15
4 | Nc1nc2ncc(CNc3ccc(C(=O)NC(CCC(=O)O)C(=O)O)cc3)nc2c(=O)[nH]1 (configuration not stated) | 1.04
5 | Nc1nc(Cl)nc2c1ncn2C1O[C@H](CO)[C@@H](O)[C@@H]1F (some centres not stated) | 0.22
6 | O=c1cc(-c2ccccc2)oc2cc(O[C@@H]3O[C@H](CO)[C@@H](O)[C@H](O)[C@H]3O)c(O)c(O)c12 | 1.13
7 | CC(CC(=O)N1C(=O)OC[C@@H]1Cc1ccccc1)N1C(=S)OC[C@H]1c1ccccc1 (some centres not stated) | 1.17
8 | Cc1c(O)c(O)cc2oc3cc(O)cc(O)c3c(=O)c12 | 1.06
9 | C[C@H]1C[C@H]2C(=O)O[C@H]([C@@H](C)CCCC[C@@H](C)O)C[C@@H](O)[C@H](C)C(=O)NC(Cc3ccccc3)C(=O)N2C1 (some centres not stated) | 1.14
10 | C[C@]12CCC3c4ccc(O)cc4C[C@@H](CCCCCCCCCS(=O)CCCC(F)(F)C(F)(F)F)C3C1CC[C@@H]2O (some centres not stated) | 0.99
11 | C[C@@H]1Cc2cccc(O)c2C(=O)O1 | 0.83
12 | COC(=O)C[C@@H]1C2(C)C(=O)[C@@H](CC3=C4CC(=O)O[C@@H](c5ccoc5)[C@]4(C)CCC32)[C@H](OC(C)=O)C1(C)C (some centres not stated) | 0.96
13 | COc1ccc2c(c1)CCC1C2CC[C@@]2(C)C1CC[C@@H]2O (some centres not stated) | 1.46
14 | CCC(/C=C/[C@@H](C)[C@H]1CCC2C3CC=C4C[C@@H](O)CC[C@]4(C)C3CC[C@@]21C)C(C)C (some centres not stated) | 1.13
15 | CC1(C)C[C@H]2[C@@]1(O)[C@@H](O)C[C@]1(C)[C@H](O)C=C[C@]21CO | 1.19
16 | COc1cc2c(cc1OC)Cc1cc(OC)c(OC)cc1Cc1cc(OC)c(OC)cc1C2 | 1.01
17 | COC(=O)CC1C(C)(C)C(OC(C)=O)[C@@H]2[C@@H](OC(C)=O)[C@]34O[C@@]2(O)C1(C)C3CC[C@]1(C)C4=CC(=O)O[C@H]1c1ccoc1 (some centres not stated) | 0.89
18 | CN[C@H]1[C@@H](O[C@@H]2[C@@H](O[C@@H]3[C@@H](O)[C@H](O)[C@@H](N=C(N)N)[C@H](O)[C@H]3N=C(N)N)O[C@H](C)[C@@]2(O)CO)O[C@H](CO)[C@@H](O)[C@@H]1O | 1.23

same assay, conditions: PC-3E GFP / TEM4-18 mCherry co-culture, imaging cell counts; measured here: mesenchymal TEM4-18 mCherry cell survival; at 1 µM

Row | SMILES | normalised cell number
19 | CC(C)=CCC/C(C)=C\CC1=C(C)C(=O)c2ccccc2C1=O | 1.09
20 | C[C@]12CCC3c4ccc(OC(=O)c5ccccc5)cc4CCC3C1CC[C@@H]2O (some centres not stated) | 1.1
21 | CO/C(C)=C1/C(=O)C(CO)OC1O (configuration not stated) | 0.95
22 | CC(=O)O[C@H]1CCC2(C)C3=C(CCC2C1(C)C)[C@@]1(C)CC[C@@H](C(C)CCC=C(C)C)[C@]1(C)CC3 (some centres not stated) | 0.81
23 | CC1CN(c2c(F)c(N)c3c(=O)c(C(=O)O)cn(C4CC4)c3c2F)C[C@H](C)N1 (some centres not stated) | 1.02
24 | Cc1ccc(S[C@H]2OC(COCc3ccccc3)C(OC(=O)CCC(=O)O)[C@@H]3OC(=O)N[C@H]23)cc1 (some centres not stated) | 1.1
25 | CC(=O)OCC1O[C@@H](OC(C)=O)C(NC(=O)OCc2ccccc2)[C@@H](OC(C)=O)C1OC(C)=O (some centres not stated) | 1.09
26 | COC(=O)C12C(C(C)=O)OC(CC(O)C1O)C2C (configuration not stated) | 1.01
27 | COc1cc(C(=O)O)cc(OC)c1O | 1.07
28 | COC(=O)C[C@H]1C2(C)CC34OC5(C)O[C@]6(C7/C(=C(/OC)C(C)C)C(=O)O[C@@H](c8ccoc8)[C@]7(C)C(OC(=O)C(C)C)[C@@H](OC)[C@]6(O5)C13C)[C@H](OC)[C@@]4(OC)C2OC(C)=O (some centres not stated) | 1
29 | CC(C)[C@H]1COC(=O)N1C(=O)CC(C)N1C(=S)OC[C@H]1c1ccccc1 (some centres not stated) | 1.12
30 | O=C(O)c1cc(O)c2c(c1)[C@@H]([C@@H]1c3cc(C(=O)O)cc(O)c3C(=O)c3c(O[C@H]4O[C@H](CO)[C@@H](O)[C@H](O)[C@H]4O)cccc31)c1cccc(O[C@H]3O[C@H](CO)[C@@H](O)[C@H](O)[C@H]3O)c1C2=O | 0.84
31 | O=C(NCC1O[C@@H](OC2C(NC(=O)OCc3ccccc3)C[C@@H](NC(=O)OCc3ccccc3)[C@H](OC3OC(COS(=O)(=O)O)[C@@H](OS(=O)(=O)O)[C@H](NC(=O)OCc4ccccc4)[C@H]3OS(=O)(=O)O)[C@H]2OS(=O)(=O)O)[C@H](OS(=O)(=O)O)[C@@H](OS(=O)(=O)O)C1OS(=O)(=O)O)OCc1ccccc1 (some centres not stated) | 0.91
32 | CCC1OC(=O)[C@H](C)C(=O)[C@H](C)[C@@H](OC2O[C@H](C)C[C@H](N(C)C)[C@H]2O)[C@](C)(OC)C[C@@H](C)C(=O)[C@H](C)[C@H]2N(CCCCn3cnc(-c4cccnc4)c3)C(=O)O[C@@]12C (some centres not stated) | 1.23
33 | C=C1CC[C@@]2(C)[C@H](C)CC[C@H](O)[C@@]2(CCC=C(C)C)[C@@H]1Cc1c[nH]c2ccccc12 | 0.85
34 | COc1c(F)c(F)cc(C(=O)O)c1F | 0.98 and 0.99
35 | CC(C)c1c(O)ccc2c1CCC1C(C)(C)CCC[C@]21C (some centres not stated) | 1.07
36 | Cc1cc(O)c2c(c1)Cc1cccc(O)c1C2=O | 1.2
37 | O=C1OCC[C@H]1Oc1ccc(Oc2cnc3ccc(Cl)cc3n2)cc1 | 1.09
38 | CCC(CCC(C)[C@H]1CCC2C3CC=C4C[C@@H](O)CC[C@]4(C)C3CC[C@@]21C)C(C)C (some centres not stated) | 1.08

Row | SMILES | normalised cell number
39 | COC(=O)[C@@H]1C(O)CC[C@H]2CN3CCc4c([nH]c5ccccc45)[C@@H]3C[C@@H]21 (some centres not stated) | 1.07
40 | COc1cc(N)cc(OC)c1 | 0.91
41 | NCC1O[C@@H](OC2C(N)C[C@@H](N)C(OC3OC(CO)[C@@H](O)C(N)[C@H]3O)[C@H]2O)C(O)CC1O (some centres not stated) | 1.09
42 | CN(C)c1cccc2c(S(N)(=O)=O)cccc12 | 1.16
43 | Nc1nc2ncc(CNc3ccc(C(=O)NC(CCC(=O)O)C(=O)O)cc3)nc2c(=O)[nH]1 (configuration not stated) | 1.23
44 | Nc1nc(Cl)nc2c1ncn2C1O[C@H](CO)[C@@H](O)[C@@H]1F (some centres not stated) | 0.39
45 | O=c1cc(-c2ccccc2)oc2cc(O[C@@H]3O[C@H](CO)[C@@H](O)[C@H](O)[C@H]3O)c(O)c(O)c12 | 1
46 | CC(CC(=O)N1C(=O)OC[C@@H]1Cc1ccccc1)N1C(=S)OC[C@H]1c1ccccc1 (some centres not stated) | 1.02
47 | Cc1c(O)c(O)cc2oc3cc(O)cc(O)c3c(=O)c12 | 1.12
48 | C[C@H]1C[C@H]2C(=O)O[C@H]([C@@H](C)CCCC[C@@H](C)O)C[C@@H](O)[C@H](C)C(=O)NC(Cc3ccccc3)C(=O)N2C1 (some centres not stated) | 1.05
49 | C[C@]12CCC3c4ccc(O)cc4C[C@@H](CCCCCCCCCS(=O)CCCC(F)(F)C(F)(F)F)C3C1CC[C@@H]2O (some centres not stated) | 1.21
50 | C[C@@H]1Cc2cccc(O)c2C(=O)O1 | 0.85
51 | COC(=O)C[C@@H]1C2(C)C(=O)[C@@H](CC3=C4CC(=O)O[C@@H](c5ccoc5)[C@]4(C)CCC32)[C@H](OC(C)=O)C1(C)C (some centres not stated) | 1.02
52 | COc1ccc2c(c1)CCC1C2CC[C@@]2(C)C1CC[C@@H]2O (some centres not stated) | 1.14
53 | CCC(/C=C/[C@@H](C)[C@H]1CCC2C3CC=C4C[C@@H](O)CC[C@]4(C)C3CC[C@@]21C)C(C)C (some centres not stated) | 1.2
54 | CC1(C)C[C@H]2[C@@]1(O)[C@@H](O)C[C@]1(C)[C@H](O)C=C[C@]21CO | 1.07
55 | COc1cc2c(cc1OC)Cc1cc(OC)c(OC)cc1Cc1cc(OC)c(OC)cc1C2 | 1.04
56 | COC(=O)CC1C(C)(C)C(OC(C)=O)[C@@H]2[C@@H](OC(C)=O)[C@]34O[C@@]2(O)C1(C)C3CC[C@]1(C)C4=CC(=O)O[C@H]1c1ccoc1 (some centres not stated) | 0.95
57 | CN[C@H]1[C@@H](O[C@@H]2[C@@H](O[C@@H]3[C@@H](O)[C@H](O)[C@@H](N=C(N)N)[C@H](O)[C@H]3N=C(N)N)O[C@H](C)[C@@]2(O)CO)O[C@H](CO)[C@@H](O)[C@@H]1O | 1.03
